# SNCA expr inhib: inhibitors of alpha-synuclein (SNCA) gene expression. HEK-293 SNCA-luciferase knock-in, luminescence, 24 h. Potency, µM (doses to about 57.2 µM), for inactives: top-dose activity change, negative = inhibition, usual class: inhibitors. 140,000 compounds, 0.17% hits. AID 1671194;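 further: potency means the concentration at half of the fitted maximal effect; plate controls were DMSO cells for no effect and cell-free wells for full effect; nearly all actives have a fitted effect of over 45% in size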
# IP6K1 inh: IP6K1 kinase inhibition; Q92551; IP6K1 kinase, ADP-Glo luminescence, 2 h; active compounds read low; activity change, % (series mostly up to about 58 µM); 140,000 compounds, 0.81% hits; AID 1645851; in the data active means activity change below about -25%; further: on the % scale 0 is the no-effect control and ±100 the full control effect
# Target sequence (Q92551 whole entry, looked up): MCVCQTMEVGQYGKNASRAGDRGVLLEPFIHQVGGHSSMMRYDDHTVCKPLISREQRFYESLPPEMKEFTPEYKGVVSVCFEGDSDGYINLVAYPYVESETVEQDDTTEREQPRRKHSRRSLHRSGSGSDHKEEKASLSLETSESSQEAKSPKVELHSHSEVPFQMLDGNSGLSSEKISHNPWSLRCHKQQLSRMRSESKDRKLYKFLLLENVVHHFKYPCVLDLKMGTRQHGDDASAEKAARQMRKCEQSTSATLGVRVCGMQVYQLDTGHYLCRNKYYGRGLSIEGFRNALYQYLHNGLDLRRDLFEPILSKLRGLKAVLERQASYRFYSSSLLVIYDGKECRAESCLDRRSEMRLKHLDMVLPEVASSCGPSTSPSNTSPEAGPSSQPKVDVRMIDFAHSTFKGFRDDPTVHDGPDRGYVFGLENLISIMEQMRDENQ
#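 ADP-Glo luminescence measures ADP made by human IP6K1 during a 2 h RT reaction with ATP/IP6 (mix at 1.3 mM/130 uM); top library doses 57.5 and 19.1 uM final.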
# KDM5B inh: KDM5B demethylase inhibition; Q9UGL1; KDM5B demethylase, FDH-coupled NADH fluorescence (FDH is formaldehyde dehydrogenase); Potency, µM (titrated, usually from 57.7 µM), hits mostly inhibitors; 220,000 compounds, 2.6% hits; AID 1347165; further: potency means the concentration at half of the fitted maximal effect; 0% is about no effect; nearly all actives have a fitted effect of over 70% in size
#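 KDM5BΔAP (200 nM final) in 50 mM HEPES pH 7.5, 0.01% Tween-20 was preincubated 10 min at RT with compound over a concentration range. Substrate mix (H3K4me3 12.5 µM, α-KG 25 µM, Fe²⁺, ascorbate, NAD⁺, FDH) was added, and NADH fluorescence change over 30 min gave dose-response curves.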
# SNCA viab count: cell viability loss counter-screen | HEK-293-SNCA-luc viability, GF-AFC fluorescence, 24 h | Potency, µM (top dose mostly 57.1 µM), for inactives: at the highest dose activity change, negative = cytotoxicity, actives largely listed as cytotoxic | 150,000 compounds, 0.12% hits | AID 1671193;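 further: potency means the concentration at half of the fitted maximal effect; 0% = DMSO-treated cells and -100% = medium-only wells without cells; nearly all actives have a fitted effect of over 30% in size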
#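 HEK-293-SNCA-luc cells (1500/well) plated 24 h, then exposed 24 h to a dilution series; GF-AFC added 30 min at 37C, fluorescence 405/540 nm; normalised to medium-only and DMSO wells, Hill fit.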
# * hit, by the source's call; i = inactive; ? = inconclusive; nt = no result given; [ ] = another dose, or the depositor's remark. Shown are actives, neighbours in structure and some others; about 2.9% of the full set was active somewhere. Unless noted, the call rests on the fitted dose curve; in most records, active means well fitted curve in the direction sought with a large enough effect; inconclusive means small, poorly fitted or top-dose-only effect, or another doubt; inactive means no such curve, though single readings can be large; an effect the other way counts as inactive or inconclusive.
SMILES,SNCA expr inhib,IP6K1 inh,KDM5B inh,SNCA viab count
COc1ccc(-c2cc3c(nc2OC)nc(CC2CC2)n3C)cc1,82%[87.6 µM],8,35µM*,-11%[87.6 µM]
CC(C)c1ccc(S(=O)(=O)NCC(c2cccnc2)S(=O)(=O)c2ccccc2)cc1 (centres undefined),nt,nt,i,nt
O=C(Cc1cccc(F)c1)NCc1nnc2ccc(-c3ccc(Cl)cc3)nn12,2%,-6,25µM*,11%
Cc1ccc2c(c1)C(c1ccccc1)N(C(=O)c1ccccc1F)CC(=O)N2 (centres undefined),-17%,-14,?,-3%
COCCn1ccc2c(C3=CCOCC3)nc(-c3cccc(N4CCOCC4)c3)cc21,-6%[87.6 µM],-4,?,11%[87.6 µM]
COc1ccc(-c2cc(C(=O)NC3CC3)c3c(C4CCNC4)nn(C)c3n2)cc1 (centres undefined),-13%,-2,79µM*,-10%
CCC(C(=O)NCc1nnc2c(-c3nc(C4CC4)no3)cccn12)c1ccccc1 (centres undefined),1%,3,32µM*,1%
O=C(O)c1cccc(CC2CCN(C(=O)CN3CCCCC3=O)C2)c1 (centres undefined),1%,0,i,6%
NC(=O)Cn1ccc2cc(OCC3CCN(C(=O)CC4CC4)CC3)cnc21,11%[87.6 µM],-12,35µM*,1%[87.6 µM]
CNCc1cc(Br)c(OCc2ccccc2)c(OC)c1,nt,nt,i,nt
c1cc(-c2noc([C@@H]3CCCN3Cc3ncc[nH]3)n2)cc(N2CCOCC2)n1,0%[87.6 µM],13,32µM*,5%[87.6 µM]
COc1ccc(CCNC(=O)c2noc(-c3ccc[nH]c3=O)n2)cc1OC,2%,0,32µM*,2%
CN(C)CCN(C)C(=O)c1ccc(-c2ncc3cnc(-c4ccccc4)cn23)cc1,-6%[87.6 µM],-12,32µM*,5%[87.6 µM]
COc1ccc(-c2nc(C(=O)NCc3cccnc3)n3ccccc23)cc1,3%,3,28µM*,-9%
CC(=O)N[C@@H](CC(C)C)C(=O)N[C@@H](CCC(=O)O)C(=O)N[C@@H](CCC(=O)O)C(=O)N[C@@H](CC(=O)O)C(=O)Nc1ccc2c(C(F)(F)F)cc(=O)oc2c1,nt,6,nt,5%
COc1cccc(-c2nc(-c3c(C)noc3C)cc3[nH]c(C)cc23)c1OC,17%[87.6 µM],0,i,-22%[87.6 µM]
COc1ccc2c(C)c(C(=O)NCc3nc(-c4ncccn4)no3)oc2c1,1%,12,i,-2%
Cc1c(-c2ccccc2F)[nH]c2ccc(CNC(=O)CCN3CCCC3=O)cc12,27%,15,28µM*,11%
O=C(O)CCC1CCN(c2cc(NC3CC3)ncn2)CC1,1.1µM*,2,i,-6%
CN1CCC(Cn2ccc3c(N4CCOCC4)nc(-c4cccc5[nH]ccc45)cc32)CC1,-26%[87.6 µM],-1,7.9µM*,?
COc1ccc2[nH]c(=O)c(CN3CCOC(CN)C3)cc2c1 (centres undefined),-11%,11,25µM*,-3%
Cc1cc2oc(C(=O)Nc3sc4c(c3C(=O)NCC3CCCO3)CCC4)cc(=O)c2cc1C (centres undefined),-8%,14,i,4%
Cc1ccc(/C=C/c2onc(C)c2S(=O)(=O)N2CCC(C(=O)NCc3ccc(Cl)cc3)CC2)cc1,8%,14,i,13%
CCCCOc1ccc(C(=O)N2CCC[C@H]2c2nc(-c3ccc(C)cc3)no2)cc1,1%,-2,i,-18%
CCOc1ccccc1CN1C[C@@H](CO)[C@H](c2ccccn2)C1,6%,9,i,-3%
SMILES,SNCA expr inhib,IP6K1 inh,KDM5B inh,SNCA viab count
CC1(C(=O)N2CCN(c3ccccn3)CC2)CCCCC(=O)N1 (centres undefined),-11%,5,18µM*,4%
CC(C(=O)N1CCc2onc(-c3cccc4ccccc34)c2C1)n1ccnc1 (centres undefined),-9%,9,?,2%
CCCS(=O)(=O)N1CCC(C2CCN(C(=O)NC)CC2)C1 (centres undefined),-11%,10,?,4%
Cn1cc(CN2Cc3c(cc(N4CCOCC4)nc3-c3ccc(CO)cc3)C2=O)cn1,-18%[87.6 µM],12,35µM*,11%[87.6 µM]
N#CCc1ccc(NC(=O)CNc2cccc(F)c2)cc1,nt,nt,i,nt
CCN(CC1CCCO1)C(=O)c1ccc2nc(-c3ccc(F)cc3)cn2c1 (centres undefined),26%,-14,22µM*,-10%
CCCc1noc(-c2ccn3c(CNC(=O)Cc4ccccc4Cl)nnc3c2)n1,9%,41,14µM*,-5%
O=C(CCC1CCN(S(=O)(=O)c2ccccc2)CC1)NCc1ccccc1,-12%,10,22µM*,3%
O=C(NCCc1ccc(Cl)cc1)c1nc(-c2ccsc2)c2ccccn12,14%,14,22µM*,4%
O=C(Nc1ccc(Br)cc1)c1ccc2c(c1)CCC2,nt,nt,i,nt
COCCNC(=O)c1cn2ccnc(-c3ccc(OC)cc3)c2n1,-1%,16,20µM*,-5%
COc1ccc(NC(=O)NCC2Cn3cccc3CN2Cc2ccccc2)cc1 (centres undefined),3%,-21,nt,-7%
COc1cccc(NC(=O)Cn2c(=O)c(-c3noc(C)n3)c3n(c2=O)CCCCC3)c1,?,7,i,-25%
CCOc1ccc(NC(=O)CSc2nc(-c3ccc(OC)cc3)nc3c2Cc2c(CO)cnc(C)c2O3)cc1,11%,14,i,14%
Cn1nccc1C(=O)N1CCCC(c2nn[nH]n2)C1 (centres undefined),4%,-8,?,-4%
CC(C)n1nc(OC(C)(C)C(=O)Nc2cccnc2)c2cc(CN3CCOCC3)ccc21,-2%[87.6 µM],-4,?,5%[87.6 µM]
COCCCNC(=O)C1(CCO)CCN(c2ncccn2)C1 (centres undefined),-19%,-2,?,-4%
CC(C)Oc1cccc(-c2cccc(COc3cnc4c(ccn4CC(=O)O)c3)c2)c1,3%[87.6 µM],-8,?,-4%[87.6 µM]
CN1CC(=O)N(C2CCCNC2)Cc2c(NC3CCCCCC3)ncnc21 (centres undefined),1%,-4,?,1%
O=C1Cc2c(-c3ccc(N4CCOCC4)cc3)n[nH]c2CN1CCc1ccncc1,59%[87.6 µM],-1,22µM*,-2%[87.6 µM]
Cc1cccc(-c2cccc(CCOc3cnc4c(ccn4CC(=O)O)c3)c2)c1,4%[87.6 µM],-10,32µM*,-2%[87.6 µM]
Cn1ncc2c(N)nc(NC3CC(c4cc(=O)[nH]c(C5CC5)n4)C3)nc21 (centres undefined),-4%,8,20µM*,-2%
N#Cc1cccc(-c2cn3c(n2)N(C(=O)COc2ccccc2)CCC3)c1,1%,-3,28µM*,4%

# Assay outcomes as filed in PubChem.
